In the supplement of paper PMC12350171:
Structures can show the parent of a compound that is named as a salt.

These compounds were tested on Haemophilus parainfluenzae (assay: growth AUC normalised to DMSO control (fraction of control); higher = less growth inhibition, active = hit call of the paper). Conditions: 20 µM;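 active = AUC significantly below DMSO controls by Student t-fit with adjusted P under 0.01; inactive = not significantly reduced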.
Procedure, shortened: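 Pathogens were passaged twice under anaerobic conditions, then inoculated into pre-reduced mGAM plates at a starting OD578 of 0.01, with compound at 20 μM and 1% DMSO, and sealed with breathable membranes. For Haemophilus parainfluenzae, the medium was supplemented with hemin and NAD. OD578 was read every hour for 24 h in three biological replicates. Growth-curve AUC was calculated by the trapezoidal rule up to the exponential-to-stationary transition and normalised to DMSO controls on the same plate.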

Structure (SMILES) | growth AUC normalised to DMSO control
Cc1cccc(Nc2ccncc2S(=O)(=O)NC(=O)NC(C)C)c1 [Torsemide] | 0.978 (inactive)
CC(C)NCC(O)c1ccc2ccccc2c1 (stereo not given) [Pronethalol hydrochloride] | 1 (inactive)
C=CCSCC1Nc2cc(Cl)c(S(N)(=O)=O)cc2S(=O)(=O)N1 (stereo not given) [Althiazide] | 1.07 (inactive)
Nc1nc(Cl)nc2c1ncn2[C@H]1C[C@H](O)[C@@H](CO)O1 [Cladribine] | 1.01 (inactive)
COc1ccc2c(c1)c(CC(=O)OCC(=O)O)c(C)n2C(=O)c1ccc(Cl)cc1 [Acemetacin] | 0.988 (inactive)
O=C1Nc2ccc(Cl)cc2[C@@](C#CC2CC2)(C(F)(F)F)O1 [Efavirenz] | 0.991 (inactive)
CC(=O)N(O)CCCCCNC(=O)CCC(=O)N(O)CCCCCNC(=O)CCC(=O)N(O)CCCCCN [Deferoxamine mesylate] | 1.07 (inactive)
Nc1nc2c(ncn2COC(CO)CO)c(=O)[nH]1 [Ganciclovir] | 0.989 (inactive)
CC(CN(C)C)C(C)(O)Cc1ccc(Cl)cc1 (stereo not given) [Clobutinol hydrochloride] | 0.963 (inactive)
CC[C@H]1OC(=O)[C@H](C)[C@@H](O[C@H]2C[C@@](C)(OC)[C@@H](O)[C@H](C)O2)[C@H](C)[C@@H](O[C@@H]2O[C@H](C)C[C@H](N(C)C)[C@H]2O)[C@](C)(OC)C[C@@H](C)C(=O)[C@H](C)[C@@H](O)[C@]1(C)O [Clarithromycin] | 0.0384 (active)
CC(CNC1CCCCC1)OC(=O)c1ccccc1 (stereo not given) [Hexylcaine hydrochloride] | 0.995 (inactive)
Nc1nc(=O)n([C@@H]2CS[C@H](CO)O2)cc1F [(-) Emtricitabine] | 0.97 (inactive)
Nc1nc(N)nc(-c2cc(Cl)ccc2Cl)n1 [Irsogladine maleate] | 1.01 (inactive)
CC(COc1ccccc1)NC(C)C(O)c1ccc(O)cc1 (stereo not given) [Isoxsuprine hydrochloride] | 0.939 (inactive)
Cc1nc2ccccn2c(=O)c1CCN1CCC(C(=O)c2ccc(F)cc2)CC1 [Pirenperone] | 0.982 (inactive)
Cc1c(NC(C)C)c(=O)n(-c2ccccc2)n1C [Isopyrin hydrochloride] | 0.967 (inactive)
CC(=C(CCO)SSCC1CCCO1)N(C=O)Cc1cnc(C)nc1N (stereo in doubt) [Fursultiamine hydrochloride] | 0.986 (inactive)
Cn1cnc2c1c(=O)[nH]c(=O)n2C [Theobromine] | 1.06 (inactive)
Cc1cc(NS(=O)(=O)c2ccc(N)cc2)no1 [Sulfamethoxazole] | 1.01 (inactive)
O=C(O)c1cccnc1 [Niacin] | 1.07 (inactive)
NC[C@H]1O[C@H](O[C@H]2[C@H](O[C@@H]3O[C@H](CO)[C@@H](O)[C@H]3O)[C@@H](O)[C@H](N)C[C@@H]2N)[C@H](N)[C@@H](O)[C@@H]1O [Ribostamycin sulfate salt] | 0.812 (active)
Clc1ccc(COC(Cn2ccnc2)c2ccc(Cl)cc2Cl)cc1 (stereo not given) [Econazole nitrate] | 1.09 (inactive)
COc1cnc(NS(=O)(=O)c2ccc(N)cc2)nc1 [Sulfameter] | 0.98 (inactive)
CN1CCc2c(c3ccccc3n2Cc2ccccc2)C1 [Mebhydroline 1,5-naphtalenedisulfonate] | 0.932 (inactive)
C[N+](C)(CCOc1ccccc1)Cc1ccccc1.O=C([O-])c1cc2ccccc2cc1O [Bephenium hydroxynaphthoate] | 1.04 (inactive)
Nc1nnc(-c2cccc(Cl)c2Cl)c(N)n1 [Lamotrigine] | 1.01 (inactive)
Cc1cc(CC(=O)O)n(C)c1C(=O)c1ccc(Cl)cc1 [Zomepirac sodium salt] | 0.993 (inactive)
Clc1ccc(C(c2ccccc2Cl)C(Cl)Cl)cc1 (stereo not given) [Mitotane] | 1.01 (inactive)
CCCOc1ccc(C(=O)OCCN(CC)CC)cc1N [Proparacaine hydrochloride] | 1.01 (inactive)
CC(=O)O[C@H]1C(=O)[C@@]2(C)[C@H]([C@H](OC(=O)c3ccccc3)[C@]3(O)C[C@H](OC(=O)[C@H](O)[C@@H](NC(=O)c4ccccc4)c4ccccc4)C(C)=C1C3(C)C)[C@]1(OC(C)=O)CO[C@@H]1C[C@@H]2O [Paclitaxel] | 1.08 (inactive)
